Source: PubChem BioAssay AID1159580 (chemical genetic matrix, 2015)
In all, about 5,500 compounds went through this assay and about 2,000 (36%) were called active. Inconclusive results (about 18%) are left out. Cut-off read from the data, not from the text of the source: active = normalized growth mostly below about 0.91 (no sharp cut-off); inconclusive = no clear call, values can overlap the other calls; inactive = mostly above about 0.92. This is one part of the list.

Assay: chemical genetic growth profiling, strain panel (AID 1159580);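 note: tested at 20 µM; growth read once vehicle control cultures reached saturation at 30 °C; 1 = growth at the plate median or of vehicle wells; lower values mean less growth of the strain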
Details: S. cerevisiae deletion strains, growth OD

Measured: normalized growth

N[C@H](CO)Cc1ccccc1
inactive: locus YAL021C, strain ccr4, hits give low values 1.01 | locus YAL026C, strain drs2, hits give low values 1.02 | locus YAL030W, strain snc1, hits give low values 1.03 | locus YBL061C, strain skt5, hits give low values 1.03 | locus YBR009C, strain hhf1, hits give low values 1.03 | locus YBR023C, strain chs3, hits give low values 1.02 | locus YBR171W, strain sec66, hits give low values 1.02 | locus YBR231C, strain swc5, hits give low values 1.02 | locus YBR279W, strain paf1, hits give low values 1.01 | locus YCL011C, strain gbp2, hits give low values 1.01 | locus YCL016C, strain dcc1, hits give low values 0.998 | locus YCL061C, strain MRC1, hits give low values 1.02 | locus YCL069W, strain vba3, hits give low values 1.02 | locus YCR088W, strain abp1, hits give low values 1.01 | locus YDL005C, strain med2, hits give low values 1.01 | locus YDL040C, strain nat1, hits give low values 1.02 | locus YDR001C, strain nth1, hits give low values 1.02 | locus YDR069C, strain doa4, hits give low values 1.04 | locus YDR137W, strain rgp1, hits give low values 1.01 | locus YDR159W, strain sac3, hits give low values 1.06 | locus YDR195W, strain ref2 1.02 | locus YDR297W, strain sur2, hits give low values 1.05 | locus YDR334W, strain swr1, hits give low values 1.02 | locus YDR335W, strain msn5, hits give low values 1.01 | locus YDR392W, strain spt3, hits give low values 0.927 | locus YEL003W, strain gim4, hits give low values 1.03 | locus YEL037C, strain rad23, hits give low values 1.01 | locus YEL061C, strain CIN8 (second series), hits give low values 1.02 | locus YER015W, strain faa2, hits give low values 1.03 | locus YER016W, strain bim1, hits give low values 1.03 | locus YER111C, strain swi4, hits give low values 1.02 | locus YER155C, strain BEM2 (second series), hits give low values 1.02 | locus YFR010W, strain ubp6, hits give low values 1.04 | locus YGL167C, strain pmr1, hits give low values 1.02 | locus YGL173C, strain kem1, hits give low values 1.03 | locus YGL227W, strain vid30, hits give low values 1.03 | locus YGL240W, strain doc1, hits give low values 1.02 | locus YGL253W, strain hxk2, hits give low values 1.03 | locus YHR013C, strain ard1, hits give low values 1.03 | locus YHR027C, strain rpn1, hits give low values 1.02 | locus YHR030C, strain SLT2, hits give low values 1.07 | locus YHR079C, strain IRE1, hits give low values 1.05 | locus YHR142W, strain chs7, hits give low values 1.03 | locus YJL092W, strain hpr5, hits give low values 1.02 | locus YJL095W, strain BCK1 (second series), hits give low values 1.02 | locus YJL095W, strain BCK1, hits give low values 1.06 | locus YJL115W, strain asf1, hits give low values 1.01 | locus YJL129C, strain trk1, hits give low values 1.03 | locus YJL154C, strain vps35, hits give low values 1.02 | locus YJL164C, strain tpk1, hits give low values 0.994 | locus YJL166W, strain qcr8, hits give low values 1.02 | locus YJL187C, strain SWE1, hits give low values 1.01 | locus YJR066W, strain TOR1, hits give low values 0.974 | locus YKL160W, strain elf1, hits give low values 0.996 | locus YKR026C, strain gcn3, hits give low values 1.02 | locus YKR091W, strain srl3, hits give low values 1.01 | locus YLL001W, strain dnm1, hits give low values 1.01 | locus YLL026W, hits give low values 1.02 | locus YLL041C, strain sdh2, hits give low values 1.01 | locus YLR027C, strain aat2, hits give low values 1.01 | locus YLR113W, strain HOG1, hits give low values 1.05 | locus YLR221C, strain rsa3, hits give low values 1.03 | locus YLR258W, strain gsy2, hits give low values 1.05 | locus YLR262C, strain YPT6 (second series), hits give low values 1.02 | locus YLR320W, strain mms22, hits give low values 1.03 | locus YLR342W, strain FKS1, hits give low values 1.03 | locus YLR357W, strain rsc2, hits give low values 1.05 | locus YLR370C, strain arc18, hits give low values 1.04 | locus YLR384C, strain iki3, hits give low values 1 | locus YML120C, strain ndi1, hits give low values 1.01 | locus YMR058W, strain fet3, hits give low values 1.02 | locus YMR125W, strain sto1, hits give low values 1.01 | locus YMR129W, hits give low values 1.01 | locus YMR205C, strain PFK2, hits give low values 1.02 | locus YMR231W, strain pep5, hits give low values 1.02 | locus YNL071W, strain lat1, hits give low values 1.02 | locus YNL183C, strain NPR1, hits give low values 0.974 | locus YNL209W, strain ssb2, hits give low values 1.01 | locus YNL248C, strain rpa49, hits give low values 1.06 | locus YNL322C, strain KRE1 (second series), hits give low values 1.02 | locus YNR049C, strain mso1, hits give low values 1.02 | locus YOR001W, strain rrp6, hits give low values 1.03 | locus YOR070C, strain gyp1, hits give low values 1.01 | locus YOR080W, strain dia2, hits give low values 1.02 | locus YOR083W, strain WHI5, hits give low values 1 | locus YOR106W, strain vam3, hits give low values 1 | locus YOR231W, strain MKK1, hits give low values 1.07 | locus YOR265W, strain rbl2, hits give low values 1.01 | locus YOR270C, strain vph1, hits give low values 1.06 | locus YOR290C, strain snf2, hits give low values 0.978 | locus YPL051W, strain arl3, hits give low values 1.03 | locus YPL078C, strain atp4, hits give low values 0.99 | locus YPL106C, strain sse1, hits give low values 1 | locus YPL240C, strain hsp82, hits give low values 1.02 | locus YPL256C, strain CLN2, hits give low values 1.04
